Experimental data: PubChem BioAssay (NCATS)
Results filed as inconclusive are left out. The source made the active and inactive calls. Calls come from the whole dose curve; as a rule, active = well fitted cell-killing curve with a large enough effect; inconclusive = small, poorly fitted or top-dose-only effect, or effect the other way; inactive = flat fitted curve, though single readings scatter. Where a SMILES comes first, the peptide text is derived from it. Bridges are numbered along the chain shown (N, C = ends). [ ]: non-standard residue; d: D form. The star is where a group is joined. X1 = CCC(C)C(N)C1=NC(C(=O)*)CS1; dOrn = NCCC[C@@H](N)C(=O)O

How the values were obtained:
Test in all cases: Primary qHTS to identify gynecologic anti-cancer compounds using libraries of approved drugs and bioactive compounds (AID 1345084); note: nearly all actives have a fitted effect of over 55% in size
Es-2 = settings: Gynecologic cancer cell panel viability, ATPlite luminescence, 48 h; series mostly up to 57.5 µM
Summary of the method: (§1)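 ATP-based viability (ATPlite), 1,000 cells/well, 16 h pre-incubation, 48 h compound at 37 C, 5% CO2, 15 min RT before read.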

HeLa = settings: Gynecologic cancer cell panel viability, ATPlite luminescence, 48 h; series mostly up to 57.5 µM
Summary of the method: as §1

Hek293T = settings: Gynecologic cancer cell panel viability, ATPlite luminescence, 48 h, control line for the selectivity index; series mostly up to 57.5 µM
Summary of the method: as §1

JEG-3 = settings: Gynecologic cancer cell panel viability, ATPlite luminescence, 48 h; series mostly up to 57.5 µM
Summary of the method: as §1

OV90 = settings: Gynecologic cancer cell panel viability, ATPlite luminescence, 48 h; series mostly up to 57.5 µM
Summary of the method: as §1

PA-1 = settings: Gynecologic cancer cell panel viability, ATPlite luminescence, 48 h; series mostly up to 57.5 µM
Summary of the method: as §1

SKOV3 = settings: Gynecologic cancer cell panel viability, ATPlite luminescence, 48 h; series mostly up to 57.5 µM
Summary of the method: as §1

Tov-21-G = settings: Gynecologic cancer cell panel viability, ATPlite luminescence, 48 h; series mostly up to 57.5 µM
Summary of the method: as §1

Tov112D = settings: Gynecologic cancer cell panel viability, ATPlite luminescence, 48 h; series mostly up to 57.5 µM
Summary of the method: as §1
% is set by controls: 0 for no effect and ±100 for the full control effect.

CCOC(=O)[C@H](CCc1ccccc1)CC1(C(=O)N[C@H]2CCc3ccccc3N(CC(=O)O)C2=O)CCCC1
inactive: Potency (Es-2) | Potency (HeLa) | Potency (Hek293T) | Potency (JEG-3) | Potency (OV90) | Potency (PA-1) | Potency (SKOV3) | Potency (Tov-21-G) | Potency (Tov112D)

COC12CC3C(C(C)C1=CC(=O)O2)C(O)C(OC(C)=O)C1C(C)(C)C(OC(C)=O)CCC31C (stereo unspecified)
inactive: Potency (Es-2) | Potency (HeLa) | Potency (Hek293T) | Potency (JEG-3) | Potency (OV90) | Potency (PA-1) | Potency (SKOV3) | Potency (Tov-21-G) | Potency (Tov112D)

CCC(C)C(N)C1=NC(C(=O)N[C@@H](CC(C)C)C(=O)N[C@H](CCC(=O)O)C(=O)N[C@H](C(=O)N[C@H]2CCCCNC(=O)[C@H](CC(N)=O)NC(=O)[C@@H](CC(=O)O)NC(=O)[C@H](Cc3cnc[nH]3)NC(=O)[C@@H](Cc3ccccc3)NC(=O)[C@H]([C@@H](C)CC)NC(=O)[C@@H](CCCN)NC2=O)[C@@H](C)CC)CS1 (stereo partly specified) (X1-L[dE]IK[dOrn]I[dF]H[dD]N; lactam 4-C)
inactive: Potency (Es-2) | Potency (HeLa) | Potency (Hek293T) | Potency (JEG-3) | Potency (OV90) | Potency (PA-1) | Potency (SKOV3) | Potency (Tov-21-G) | Potency (Tov112D)

C/C(=C\CCC(C)(O)c1ccc(C)cc1)C(=O)O (stereo unspecified)
inactive: Potency (Es-2) | Potency (HeLa) | Potency (Hek293T) | Potency (JEG-3) | Potency (OV90) | Potency (PA-1) | Potency (SKOV3) | Potency (Tov-21-G) | Potency (Tov112D)

CC(/C=C/[C@]1(O)[C@@]2(C)CO[C@@]1(C)C[C@@H](O)C2)=C\C(=O)O[C@@H]1O[C@H](CO)[C@@H](O)[C@H](O)[C@H]1O
inactive: Potency (Es-2) | Potency (HeLa) | Potency (Hek293T) | Potency (JEG-3) | Potency (OV90) | Potency (PA-1) | Potency (SKOV3) | Potency (Tov-21-G) | Potency (Tov112D)

O=C(NCc1ccc(OC(F)(F)F)cc1)C1c2ccccc2C(=O)N1C1CCOCC1 (stereo unspecified)
inactive: Potency (Es-2) | Potency (HeLa) | Potency (Hek293T) | Potency (JEG-3) | Potency (OV90) | Potency (PA-1) | Potency (SKOV3) | Potency (Tov-21-G) | Potency (Tov112D)

NC(Cc1c[nH]c2ccccc12)C(=O)NC(CCC(=O)O)C(=O)O (stereo unspecified)
inactive: Potency (Es-2) | Potency (HeLa) | Potency (Hek293T) | Potency (JEG-3) | Potency (OV90) | Potency (PA-1) | Potency (SKOV3) | Potency (Tov-21-G) | Potency (Tov112D)

COc1cccc(-c2ccc([C@@H](Oc3cc(-c4ccc(C[C@H](N)C(=O)O)cc4)nc(N)n3)C(F)(F)F)cc2)c1
inactive: Potency (Es-2) | Potency (HeLa) | Potency (Hek293T) | Potency (JEG-3) | Potency (OV90) | Potency (PA-1) | Potency (SKOV3) | Potency (Tov-21-G) | Potency (Tov112D)

C[C@@H]1O[C@@H](O[C@H]2[C@H](O[C@H]3[C@H](O[C@H]4CC[C@@]5(C)C(CC[C@]6(C)C5CC=C5[C@@H]7CC(C)(C(=O)O)C[C@@H](O)[C@]7(C)CC[C@]56C)[C@@]4(C)CO)O[C@H](C(=O)O)[C@@H](O)[C@@H]3O)O[C@H](CO)[C@H](O)[C@@H]2O)[C@H](O)[C@H](O)[C@H]1O (stereo partly specified)
inactive: activity change, negative = cytotoxicity (Es-2) 6.95% [at 11.6 µM] | activity change, negative = cytotoxicity (HeLa) 4.42% [at 11.6 µM] | activity change, negative = cytotoxicity (Hek293T) -2.11% [at 11.6 µM] | activity change, negative = cytotoxicity (JEG-3) -9.71% [at 11.6 µM] | activity change, negative = cytotoxicity (OV90) 0.848% [at 11.6 µM] | activity change, negative = cytotoxicity (PA-1) 3.43% [at 11.6 µM] | activity change, negative = cytotoxicity (SKOV3) 5.26% [at 11.6 µM] | activity change, negative = cytotoxicity (Tov-21-G) 6.81% [at 11.6 µM] | activity change, negative = cytotoxicity (Tov112D) 9.62% [at 11.6 µM]

COC1=CC(=O)O[C@@H](CCc2ccccc2)[C@@H]1O
inactive: Potency (Es-2) | Potency (HeLa) | Potency (Hek293T) | Potency (JEG-3) | Potency (OV90) | Potency (PA-1) | Potency (SKOV3) | Potency (Tov-21-G) | Potency (Tov112D)

CCC(C)(O)C(O)C(=O)OCc1ccc(O[C@@H]2O[C@H](CO)[C@@H](O)[C@H](O)[C@H]2O)c(OC)c1 (stereo partly specified)
inactive: Potency (Es-2) | Potency (HeLa) | Potency (Hek293T) | Potency (JEG-3) | Potency (OV90) | Potency (PA-1) | Potency (SKOV3) | Potency (Tov-21-G) | Potency (Tov112D)

C[C@@H]1CC[C@]2(C)C(C[C@@H](O)[C@H](O)[C@]23CO3)[C@@]1(C)CCc1ccoc1 (stereo partly specified)
inactive: Potency (Es-2) | Potency (HeLa) | Potency (Hek293T) | Potency (JEG-3) | Potency (OV90) | Potency (PA-1) | Potency (SKOV3) | Potency (Tov-21-G) | Potency (Tov112D)

CN1C(=O)N[C@@H](Cc2c[nH]c3c(Cl)cccc23)C1=O
inactive: Potency (Es-2) | Potency (HeLa) | Potency (Hek293T) | Potency (JEG-3) | Potency (OV90) | Potency (PA-1) | Potency (SKOV3) | Potency (Tov-21-G) | Potency (Tov112D)

CC1(C)CC2C3=CCC4C5(C)CCC(OC6OC(C(=O)O)C(O)C(O)C6OC6OC(CO)C(O)C(O)C6OC6OC(CO)C(O)C(O)C6O)C(C)(CO)C5CCC4(C)C3(C)CCC2(C)C(OC2OCC(O)C(OC3OC(CO)C(O)C(O)C3O)C2O)C1O (stereo unspecified)
inactive: activity change, negative = cytotoxicity (Es-2) 1.46% [at 6.55 µM] | activity change, negative = cytotoxicity (HeLa) -0.393% [at 6.55 µM] | activity change, negative = cytotoxicity (Hek293T) 8.01% [at 6.55 µM] | activity change, negative = cytotoxicity (JEG-3) 6.32% [at 6.55 µM] | activity change, negative = cytotoxicity (OV90) -9.75% [at 6.55 µM] | activity change, negative = cytotoxicity (PA-1) 5.88% [at 6.55 µM] | activity change, negative = cytotoxicity (SKOV3) 16.1% [at 6.55 µM] | activity change, negative = cytotoxicity (Tov-21-G) -0.438% [at 6.55 µM] | activity change, negative = cytotoxicity (Tov112D) 1.06% [at 6.55 µM]
